Test results: paper PMC4336329 (PLoS ONE, 2015)
Out of some 310,000 compounds screened, about 14,000 (4.5%) showed an effect of 50% or more. The effect is printed as a negative number. The full list was thinned out, with strong results kept by preference.

target: human ether-à-go-go-related gene (hERG) potassium channel (human, UniProt Q12809); assay: primary screen, population patch clamp on CHO cells stably expressing hERG; higher = less effect of the substance
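Note: peak tail current of the secondary pulse compared with the same well before compound.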

Chain of human ether-à-go-go-related gene (hERG) potassium channel (Q12809 whole entry, looked up): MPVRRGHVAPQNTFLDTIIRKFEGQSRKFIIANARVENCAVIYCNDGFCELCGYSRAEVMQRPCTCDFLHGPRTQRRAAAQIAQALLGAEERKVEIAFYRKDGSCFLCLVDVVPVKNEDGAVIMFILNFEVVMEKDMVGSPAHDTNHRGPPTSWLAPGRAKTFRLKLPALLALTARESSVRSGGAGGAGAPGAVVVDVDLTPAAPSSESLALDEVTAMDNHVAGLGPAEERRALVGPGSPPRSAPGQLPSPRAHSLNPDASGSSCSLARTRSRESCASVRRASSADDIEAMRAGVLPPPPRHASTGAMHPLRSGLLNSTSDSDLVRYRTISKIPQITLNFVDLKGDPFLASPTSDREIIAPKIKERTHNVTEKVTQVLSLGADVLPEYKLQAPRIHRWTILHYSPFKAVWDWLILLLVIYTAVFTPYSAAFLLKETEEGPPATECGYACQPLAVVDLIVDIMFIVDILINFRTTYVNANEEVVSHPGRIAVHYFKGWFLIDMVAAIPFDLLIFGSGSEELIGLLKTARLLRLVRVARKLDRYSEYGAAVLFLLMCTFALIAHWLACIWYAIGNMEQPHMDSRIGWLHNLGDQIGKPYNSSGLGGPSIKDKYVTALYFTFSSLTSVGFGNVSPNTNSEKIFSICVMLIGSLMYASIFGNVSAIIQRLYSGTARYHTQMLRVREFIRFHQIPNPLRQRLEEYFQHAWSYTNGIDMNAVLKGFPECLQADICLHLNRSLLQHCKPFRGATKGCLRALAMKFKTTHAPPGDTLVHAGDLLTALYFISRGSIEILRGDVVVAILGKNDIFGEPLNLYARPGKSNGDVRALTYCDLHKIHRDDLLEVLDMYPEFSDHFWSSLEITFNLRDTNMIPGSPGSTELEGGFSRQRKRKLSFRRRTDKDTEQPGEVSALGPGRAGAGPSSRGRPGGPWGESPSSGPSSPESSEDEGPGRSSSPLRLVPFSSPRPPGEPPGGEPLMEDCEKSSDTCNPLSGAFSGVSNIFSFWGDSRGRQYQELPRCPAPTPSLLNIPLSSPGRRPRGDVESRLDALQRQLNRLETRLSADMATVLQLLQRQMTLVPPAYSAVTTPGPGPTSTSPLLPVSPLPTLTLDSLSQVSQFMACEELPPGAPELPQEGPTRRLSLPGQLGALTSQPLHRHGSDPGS

Q: For `CN1C(=O)CC(N2CCN(c3ccccn3)CC2)C1=O` (stereo not shown), which “hERG current change (%, negative = inhibition) at 10uM” value is on record?
A: The value was 1.46%.

Q: `NC(=O)c1ccc(NC(=O)c2cc(S(=O)(=O)N3CCCCC3)ccc2N2CCOCC2)cc1` was tested. Which “hERG current change (%, negative = inhibition) at 10uM” value did it give?
A: The value was -13.9%.

Q: `O=C(c1ccc([N+](=O)[O-])cc1)N1CCN(Cc2ccccc2)CC1` was tested. Which “hERG current change (%, negative = inhibition) at 10uM” value did it give?
A: Its value is -66.4%.

Q: How did the “hERG current change (%, negative = inhibition) at 10uM” value turn out when `COc1ccc2c(c1)C(c1ccc([N+](=O)[O-])cc1)=NNC(c1ccco1)=N2` was run?
A: The value was -60%.

Q: `Cc1cccc(NC(=O)c2ccc3nc(N4CCOCC4)sc3c2)c1C` was tested. Which “hERG current change (%, negative = inhibition) at 10uM” value did it give?
A: The value was -34.7%.

Q: For `CC(CCc1ccccc1)NC(=O)COC(=O)CC1CC2CCC1C2` (stereo not shown), which “hERG current change (%, negative = inhibition) at 10uM” value is on record?
A: Its value is -6.07%.

Q: How did the “hERG current change (%, negative = inhibition) at 10uM” value turn out when `COc1ccc(S(=O)(=O)N2CCCC(C(=O)NCC3CCCO3)C2)cc1OC` (stereo not shown) was run?
A: The value was 11%.

Q: With `COc1ccc(NC(=O)c2ccc(Cl)c(S(=O)(=O)N3CCc4ccccc4C3)c2)cn1` as the compound, how does the “hERG current change (%, negative = inhibition) at 10uM” value read?
A: Its value is -46.8%.

Q: With `CCOc1cc(/C=C2\SC(=S)N(NS(=O)(=O)c3ccccc3)C2=O)ccc1O` as the compound, how does the “hERG current change (%, negative = inhibition) at 10uM” value read?
A: The value was 8.33%.

Q: With `CC(C)CCNC(=O)c1nn(Cc2ccccc2)c(=O)c2ccccc12` as the compound, how does the “hERG current change (%, negative = inhibition) at 10uM” value read?
A: Its value is 5.59%.

Q: Which “hERG current change (%, negative = inhibition) at 10uM” value does the source give for `Cc1ccc(NC(=O)N(CCCN2CCOCC2)Cc2cc3cc4c(cc3[nH]c2=O)OCO4)cc1` here?
A: The value was -42%.

Q: With `COc1ccc(S(=O)(=O)Nc2cccc(F)c2C)cc1C(=O)N1CCOCC1` as the compound, how does the “hERG current change (%, negative = inhibition) at 10uM” value read?
A: The value was 6.33%.

Q: How did the “hERG current change (%, negative = inhibition) at 10uM” value turn out when `CNC(=S)NNC(=O)c1cccn(Cc2ccccc2)c1=O` was run?
A: The value was 19%.

Q: Which “hERG current change (%, negative = inhibition) at 10uM” value does the source give for `C/C(=N\NC(=O)c1c[nH]c2ccccc12)c1ccc2c(c1)OCO2` here?
A: The value was 1.64%.

Q: Which “hERG current change (%, negative = inhibition) at 10uM” value does the source give for `O=C(NCCCc1ccccc1)c1cc(COc2c(F)cccc2F)on1` here?
A: Its value is -6.23%.

Q: For `O=C(NCCN1CCN(c2ccccc2)CC1)c1cccn2c(=O)c3cc(Cl)ccc3nc12`, which “hERG current change (%, negative = inhibition) at 10uM” value is on record?
A: Its value is -45.4%.

Q: How did the “hERG current change (%, negative = inhibition) at 10uM” value turn out when `O=C1NCN(c2ccccc2)C12CCN(CCCC(c1ccc(F)cc1)c1ccc(F)cc1)CC2` was run?
A: Its value is -75.8%.

Q: `CCOc1ccc(CN2CCN(S(=O)(=O)c3ccc(NC(C)=O)cc3)CC2)cc1OC.O=C(O)C(=O)O` was tested. Which “hERG current change (%, negative = inhibition) at 10uM” value did it give?
A: Its value is -35.4%.

Q: With `CCCCN(CC)CCCNC(=O)c1cn(-c2ccc(OC)cc2)c(=O)c2ccccc12` as the compound, how does the “hERG current change (%, negative = inhibition) at 10uM” value read?
A: Its value is -56.5%.

Q: `COc1ccc(-c2noc(CCC(=O)NCCCN3CCC(C)CC3)n2)cc1` was tested. Which “hERG current change (%, negative = inhibition) at 10uM” value did it give?
A: The value was -5.81%.

Q: For `CCC1CCCCN1CCCNC(=O)c1cc2c(Cl)nc3ccccc3c2s1` (stereo not shown), which “hERG current change (%, negative = inhibition) at 10uM” value is on record?
A: The value was -76.6%.

Q: For `CNC(=O)c1ccsc1NC(=O)C1CCN(S(=O)(=O)c2ccc(Cl)s2)CC1`, which “hERG current change (%, negative = inhibition) at 10uM” value is on record?
A: The value was -54.9%.

Q: How did the “hERG current change (%, negative = inhibition) at 10uM” value turn out when `CCCn1c2c(c(O)c(C(=O)NCCCN(CC)CC)c1=O)CCCC2.Cl` was run?
A: The value was -55%.

Q: With `CCOC(=O)CSc1nc(-c2ccc3c(c2)OCO3)ccc1C#N` as the compound, how does the “hERG current change (%, negative = inhibition) at 10uM” value read?
A: The value was 7.3%.

Q: `COc1ccc(CCNC(=S)NC2CCN(Cc3ccccc3)CC2)cc1` was tested. Which “hERG current change (%, negative = inhibition) at 10uM” value did it give?
A: Its value is -36.9%.

Q: For `O=C(NCCN1CCc2ccccc2C1)Nc1ccc([N+](=O)[O-])cc1`, which “hERG current change (%, negative = inhibition) at 10uM” value is on record?
A: Its value is -70.1%.

Q: How did the “hERG current change (%, negative = inhibition) at 10uM” value turn out when `O=C(CNC(=O)c1ccc(Oc2ccccc2)cc1)OC1CCCCC1=O` (stereo not shown) was run?
A: The value was -72.2%.

Q: For `CCc1ccccc1NC(=S)N(CCCN1CCOCC1)Cc1ccccn1`, which “hERG current change (%, negative = inhibition) at 10uM” value is on record?
A: Its value is -25.8%.

Q: How did the “hERG current change (%, negative = inhibition) at 10uM” value turn out when `O=C(NCCCn1ccnc1)c1cc([N+](=O)[O-])cc([N+](=O)[O-])c1` was run?
A: The value was -4.05%.

Q: Which “hERG current change (%, negative = inhibition) at 10uM” value does the source give for `CN(C)C(=O)CCC(=O)N1CCCC(C(=O)c2ccc3c4c(cccc24)CC3)C1` (stereo not shown) here?
A: Its value is -20.2%.

Q: Which “hERG current change (%, negative = inhibition) at 10uM” value does the source give for `CCC(CC)c1nnc(NC(=O)C2CC(=O)N(CCc3ccc(OC)c(OC)c3)C2)s1` (stereo not shown) here?
A: Its value is -0.537%.

Q: `CCCn1nc(C(=O)NCC2COc3ccccc3O2)c2ccccc2c1=O` (stereo not shown) was tested. Which “hERG current change (%, negative = inhibition) at 10uM” value did it give?
A: The value was -36.2%.

Q: How did the “hERG current change (%, negative = inhibition) at 10uM” value turn out when `O=C1CC2CS(=O)(=O)CC2N1c1ccc(Cl)cc1Cl` (stereo not shown) was run?
A: Its value is 5.75%.

Q: Which “hERG current change (%, negative = inhibition) at 10uM” value does the source give for `CCc1ccc2[nH]c(C(=O)Nc3ccc4c(c3)OCO4)cc2c1` here?
A: Its value is 18.8%.

Q: How did the “hERG current change (%, negative = inhibition) at 10uM” value turn out when `CCN(CC(=O)Nc1cc(Cl)ccc1-n1cncn1)Cc1nc2ccccc2c(=O)[nH]1` was run?
A: The value was -60.3%.

Q: `CCOc1ccc(OCC(O)CN2CCN(S(=O)(=O)c3cccc(C(F)(F)F)c3)CC2)cc1.O=C(O)C(=O)O` (stereo not shown) was tested. Which “hERG current change (%, negative = inhibition) at 10uM” value did it give?
A: Its value is 13.7%.

Q: `CCN(CC)S(=O)(=O)c1ccc(N2CCOCC2)c(NS(=O)(=O)c2ccc(C(C)C)cc2)c1` was tested. Which “hERG current change (%, negative = inhibition) at 10uM” value did it give?
A: Its value is -6.87%.

Q: `CCC(=O)N1CCc2cc(Br)cc(S(=O)(=O)NCCN3CCCCC3CC)c21` (stereo not shown) was tested. Which “hERG current change (%, negative = inhibition) at 10uM” value did it give?
A: Its value is -20.4%.

Q: `O=C(CN1CCOCC1)Nc1cccc(C(F)(F)F)c1` was tested. Which “hERG current change (%, negative = inhibition) at 10uM” value did it give?
A: The value was -3%.

Q: With `Cc1oc(-c2ccc(Cl)cc2)nc1CN1CCC(C(=O)NCc2ccco2)CC1` as the compound, how does the “hERG current change (%, negative = inhibition) at 10uM” value read?
A: Its value is -71.2%.

Q: Which “hERG current change (%, negative = inhibition) at 10uM” value does the source give for `CS(=O)(=O)Nc1ccc(C(=O)N2CCCCC2)cc1` here?
A: Its value is -3.35%.

Q: With `COc1ccc(CNS(=O)(=O)c2cc(-c3cc(C)no3)ccc2OC)cc1OC` as the compound, how does the “hERG current change (%, negative = inhibition) at 10uM” value read?
A: The value was 2.57%.

Q: Which “hERG current change (%, negative = inhibition) at 10uM” value does the source give for `CCN1CCN(C(=O)CCc2nnc3ccc(N4CCN(c5cccc(OC)c5)CC4)nn23)CC1` here?
A: Its value is -5.55%.

Q: `N#CC(CO)(Cc1ccc(OC(F)F)cc1)c1nc2ccccc2[nH]1` (stereo not shown) was tested. Which “hERG current change (%, negative = inhibition) at 10uM” value did it give?
A: Its value is -52%.

Q: `Cc1ccc(NC(=S)Nc2ccc(OC(F)F)c(Cl)c2)cc1Cl` was tested. Which “hERG current change (%, negative = inhibition) at 10uM” value did it give?
A: The value was 16.5%.

Q: With `O=c1[nH]c(/C=C/c2ccc3c(c2)OCO3)c([N+](=O)[O-])c(=O)[nH]1` as the compound, how does the “hERG current change (%, negative = inhibition) at 10uM” value read?
A: Its value is 45.8%.

Q: With `CN(CC(=O)Nc1ccccc1C(F)(F)F)C(=O)c1ccc(-c2ccc(Cl)cc2)o1` as the compound, how does the “hERG current change (%, negative = inhibition) at 10uM” value read?
A: Its value is -13.7%.

Q: With `COc1ccc(CC(=O)NC(=S)Nc2ccc(S(N)(=O)=O)cc2)cc1` as the compound, how does the “hERG current change (%, negative = inhibition) at 10uM” value read?
A: The value was -17.6%.

Q: How did the “hERG current change (%, negative = inhibition) at 10uM” value turn out when `COc1c(C)cccc1C(=O)Nc1ccc(CN2CCCCC2)cc1` was run?
A: The value was -30.7%.

Q: With `COC(=O)c1ccc(C2c3c(oc4ccc(F)cc4c3=O)C(=O)N2CCO)cc1` (stereo not shown) as the compound, how does the “hERG current change (%, negative = inhibition) at 10uM” value read?
A: The value was 3.74%.

Q: With `O=C1CCN(Cc2ccc(O)cc2)CCN1[C@H](CO)Cc1ccccc1` as the compound, how does the “hERG current change (%, negative = inhibition) at 10uM” value read?
A: The value was 2.51%.

Q: For `O=C(N/N=C/c1ccc(O)cc1)/C(=C/c1ccc([N+](=O)[O-])cc1)NC(=O)c1ccccc1`, which “hERG current change (%, negative = inhibition) at 10uM” value is on record?
A: The value was 8.54%.
